Source: PubChem
Rows were chosen to be rich in hits. Some 6% of all compounds tested hit in one or more screens of this group.
DRD3 antagonist = D3 dopamine receptor (human) antagonism. AID 652054. actives 2.5% (n = 360,000). D3R cells, DiscoveRx beta-arrestin luminescence, antagonist mode; active compounds read low. P35462. max response, negative = inhibition, %; in the data active = max response below about -50%; inconclusive = no clear call, values can overlap the other calls; note: % is set by controls: 0 for no effect and ±100 for the full control effect
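Cells plated overnight at 1500 cells/well, then exposed to library compounds with dopamine controls for 90 minutes at 37 degrees C. DiscoveRx reagent added for 30–60 minutes at room temperature; luminescence read, quantitative HTS format.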
D1 agonist = human D1 receptor agonism; actives 1% (n = 360,000); activation, % at 2 µM; P21728; HEK293 T-REx D1 cells, calcium flux, agonist mode; in the data active = activation above about 30%; note: 0% is about no effect
Target sequence (P21728 whole entry, looked up): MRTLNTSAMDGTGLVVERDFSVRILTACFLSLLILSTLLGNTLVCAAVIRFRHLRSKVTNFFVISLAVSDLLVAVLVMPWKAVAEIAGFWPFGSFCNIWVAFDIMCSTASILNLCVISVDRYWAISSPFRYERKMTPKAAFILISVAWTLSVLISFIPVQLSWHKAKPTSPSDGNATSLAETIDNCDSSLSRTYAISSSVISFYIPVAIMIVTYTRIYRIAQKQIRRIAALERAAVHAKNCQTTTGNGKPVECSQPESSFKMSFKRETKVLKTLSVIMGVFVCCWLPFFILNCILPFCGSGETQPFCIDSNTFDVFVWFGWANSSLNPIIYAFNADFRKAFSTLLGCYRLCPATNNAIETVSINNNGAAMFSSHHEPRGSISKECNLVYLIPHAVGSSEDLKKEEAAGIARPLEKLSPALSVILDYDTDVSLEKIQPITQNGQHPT
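Inducible HEK293 T-REx D1 cells, force-coupled to calcium signalling, were plated at 4000 cells/well with tetracycline and held overnight at 30 C. After no-wash calcium dye loading, compound-evoked calcium rise over 180 s flagged agonists.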
D1 potentiator = human D1 dopamine receptor positive modulation; HEK293 TREx D1 cells, calcium flux, dopamine EC20 potentiation; potentiation, % at 10 µM; actives 0.036% (n = 360,000); AID 504651; in the data active = potentiation above about 30%; note: 0% is about no effect
DRD3 agonist = agonists of human D3 dopamine receptor. max activation, %. actives 0.58% (n = 410,000). AID 652048. P35462. D3R DiscoveRx beta-arrestin cells, luminescence, 90 min; in the data active = max activation above about 30%; note: 0% is about no effect
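Agonist mode: compounds and dopamine controls were applied to plated cells for 90 min at 37 degrees C after an overnight attachment at 1500 cells/well. Luminescent read-out followed 30 - 60 minutes at room temperature with DiscoveRx detection reagent.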
D1 antagonist = human D1 dopamine receptor antagonism; P21728; HEK293 TREx D1 cells, calcium flux, dopamine EC80; active compounds read low; activity change, negative = inhibition, % at 10 µM; actives 3.2% (n = 360,000); in the data active = activity change below about -30%; note: % is set by controls: 0 for no effect and ±100 for the full control effect
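Antagonism measured as reduced calcium response to an EC80 dopamine addition following 180 s compound pre-read; cells were inducible HEK293 Trex D1 plated overnight at 30 C, read kinetically at 1 cycle/sec.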
* hit, by the source's call; ? = inconclusive; nt = no result shown; ! = a repeat was not active.

SMILES	DRD3 antagonist	D1 agonist	D1 potentiator	DRD3 agonist	D1 antagonist
C/C=C(/C)C(=O)Nc1cccc(C2=NOC3(C2)C[C@@H](C(N)=O)N(C(=O)CC)C3)c1 (stereo partly specified)	0	1	-9	11	-7
CC(C)n1cc(/C=C/c2cc[n+](C)cc2)c2ccccc21	7	88*	3	-6	0
CC1CCCC(NC(=O)CCCCCn2c(=S)[nH]c3ccsc3c2=O)C1C (stereo unspecified)	0	nt	nt	-5	nt
O=S(=O)(Nc1nc2n(n1)C(c1ccc(F)cc1)C=C(c1ccccc1)N2)c1ccc(Cl)cc1 (stereo unspecified)	nt	3	-3	20	8
COc1ccc(-c2cc(C(=O)Nc3ccc(C#N)cc3)no2)cc1	nt	1	-1	7	0
CCOC(=O)c1cnc(-n2nc(C)cc2C)nc1NC(C)c1ccccc1 (stereo unspecified)	-59*	12	-1	-9	7
CC(Oc1ccc(Br)cc1)C(=O)Nc1ccncc1 (stereo unspecified)	14	29	-15	3	-27
Cn1c(SCC(=O)N2c3ccccc3Sc3ccccc32)nc2ccccc21	-13	6	1	3	-9
COCCNC(=O)c1ccc2c(c1)NC(=O)CS2	-25	3	3	6	4
O=C(c1ccc(CS(=O)(=O)c2ccc(Br)cc2)o1)N1CCCCCC1	-3	33*	nt	4	-24
COc1cc(/C=C2/NC(=O)N(Cc3ccccc3F)C2=O)cc(OC)c1O	-20	3	-6	4	-38*
CCOC(=O)c1cc(CC)sc1NC(=O)c1ccc(N2C(=O)CCC2=O)cc1	17	3	-2	51*	3
O=C(CCSCc1cnn(-c2ccccc2)c1-n1cccc1)NCc1ccc(Cl)cc1	nt	-1	1	4	-52*
Cc1nn(CC(=O)OCC(=O)NC(C)c2ccccc2)c(C)c1[N+](=O)[O-] (stereo unspecified)	-24	1	6	-2	-34*
CC(=O)c1cccc(NC(=O)C2CCCN(C(=O)c3cnn(-c4ccccc4)c3-n3cccc3)C2)c1 (stereo unspecified)	nt	6	-3	2	-17
CC(C)(CNC(=O)Cc1ccc(Br)cc1)N1CCOCC1	-1	1	-8	1	-37*
c1ccc(-n2ncc3c(N4CCN(CCOc5cccc6ccccc56)CC4)ncnc32)cc1	-10	1	2	40*	-10
COc1ccc(S(=O)(=O)N2CCN(c3ccccc3)CC2)cc1OC	-1	nt	nt	-3	nt
CN(C)c1ccc(/C=C2\CCC/C(=C\c3ccccc3)C2=O)cc1	-3	91*	0	8	-19
COc1ccc(S(=O)(=O)NCc2ccccn2)cc1OC	-6	5	-7	1	-5
O=C(CCCSc1nc2ccccc2[nH]1)Nc1nnc(C2CC2)s1	9	4	-11	1	-36*
COc1cc(O)c(C=Nc2ccccc2NS(=O)(=O)c2ccc(C)cc2)c(OC)c1	-3	nt	nt	1	nt
Cc1ccc(-n2cc(CCCCCCCCC(=O)O)nn2)cc1	2	0	-4	30*	4
CCCCCCCCNCCS(=O)(=O)NCCCCCCCC	-7	nt	nt	-2	nt
COc1ccc(Cn2c(=O)c3cccnc3n(CC(=O)Nc3ccc(C)c(F)c3)c2=O)cc1	nt	2	5	-10	17
SMILES	DRD3 antagonist	D1 agonist	D1 potentiator	DRD3 agonist	D1 antagonist
CC(C)CC(OC(=O)CNC(=O)c1ccccc1)C(=O)Nc1cc(C(F)(F)F)ccc1Cl (stereo unspecified)	nt	5	-2	nt	-27
O=C(O)c1cccc(NC(=S)NC(=O)C(c2ccccc2)c2ccccc2)c1	-21	2	0	-1	-13
Cc1cccc(OCCn2c(-c3ccc(Cl)cc3)nc3ccccc3c2=O)c1	nt	3	-2	-15	-2
O=C(O)c1ccc(CSc2nc3ccccc3[nH]2)cc1	4	4	3	3	7
CCOc1cc(C(=O)Nc2ccc(F)cc2)cc(Br)c1OC	-24	10	-1	-11	-53*
CC(NC(=O)COC(=O)/C=C/c1ccco1)c1ccccc1 (stereo unspecified)	3	-3	10	9	-11
CCc1ccc(-c2cc(C)no2)cc1S(=O)(=O)NC(C)Cc1ccco1 (stereo unspecified)	-14	6	-5	1	-1
O=C(c1nc2ccccn2c1CNCCCn1ncc2ccccc21)N1CCOCC1	-17	0	-3	-16	-42*
Cc1cccc(N2CCN(C(=S)Nc3ccc4nc(N5CCN(C)CC5)cc(C)c4c3)CC2C)c1 (stereo unspecified)	-22	3	-6	-19	-73*
Cc1nc(SCC(=O)NCc2ccc(F)cc2)c2c(=O)n(C)c(=O)n(C)c2n1	19	17	5	0	23
COC(=O)c1ccc2c(=O)n(CCc3ccc(S(N)(=O)=O)cc3)c(SCC(=O)C(C)(C)C)nc2c1	nt	1	-2	7	-7
COc1ccccc1-c1cnnc(N/N=C/c2ccc(-c3cccc(Br)c3)o2)n1	19	-2	-6	57*	17
Cc1ccccc1NS(=O)(=O)c1ccc(C2CNC(=O)C2)cc1 (stereo unspecified)	-104*	5	1	-4	3
CCc1cc(CN2CCOCC2)c(NC(=O)c2ccccc2)s1	0	0	-3	8	-12
O=C(COc1ccc(Cl)cc1)OCC(=O)N1CCCC1	22	3	1	5	2
COc1ccccc1NC(=O)CNC(=O)Cn1c(C)cc2ccccc2c1=O	-9	-4	-5	6	-65*
Cc1cc(C)nc(/N=C(\N)Nc2ccc(SC(F)F)cc2)n1	13	43*	-7	9	-49*
C=CCc1cc(Cl)ccc1OC(=O)Nc1cccc(Cl)c1	0	14	-3	3	-55*
C[n+]1nc(Nc2cccc(F)c2)sc1-c1ccc(C(=O)O)cc1	nt	1	-3	nt	-20
CN1CCN(NC(=S)Nc2ccc(Oc3ccccc3)cc2)CC1	-22	36*	-3	-5	-11
O=c1c2cc(F)ccc2sn1-c1ccc(F)cc1	2	8	-3	-2	nt
CCOC(=O)c1ccc2c(c1)nc(SCC(=O)N1CCCCC1)n2CC	0	1	-3	-8	2
